Structures are written as SMILES. This is part of a sample that, as a whole, favours compounds with a hit. Of some 79,000 tested, about 15% had one in any assay. Values without a mark were called inactive. The source made the active and inactive calls. Rule as the data show it: active = growth inhibition above about 70%; inactive = the rest.

A short description of this experiment: NCI Yeast Anticancer Drug Screen. Data for the sgs1 strain (AID 173).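 Also: 0% = growth of vehicle-only control cultures.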 The note with it: S. cerevisiae sgs1 mutant, at 1.2 µM, hits give high values. The gist of the method: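 Read-out: yeast growth inhibition relative to vehicle controls, following compound exposure of a strain with a defined DNA repair/cell cycle alteration.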
`C/C(=N\NC(=S)SCc1ccccc1)c1ccccn1`: the growth inhibition is 37%. For the compound `CC[C@@]1(O)C(=O)OCc2c1cc1n(c2=O)Cc2cc3c(N)cccc3nc2-1`, the growth inhibition is 0%. Take `CN(C)c1ccc(Sc2ccc3nc(N)nc(N)c3c2)cc1`: the growth inhibition was 14%. The result for `CC(=O)OCCOCNC(=S)N/N=C(\C)c1cnccn1` reads -23%; that for `COc1ccc(C2c3cc4c(cc3OC(C)(O)C2C)OCO4)c(OC)c1` (stereo not given), 2%. The result for `COc1ccc(Br)c(C(=O)Sc2nnnn2-c2cccc(Cl)c2)c1` reads 2%.

Turning to `O=C(NNc1ccnc2cc(Cl)ccc12)/C(=C\c1ccccc1Cl)NC(=O)c1ccccc1`, the growth inhibition is 1%.

For the compound `CSC(=S)Nc1cccc(C)n1`, the growth inhibition was -47%. The result for `O=C(/C=C\c1ccc(Cl)cc1Cl)c1cccs1` reads 0%. The result for `COc1ccc(-c2cn(-c3ccc(I)cc3)c3ncnc(N)c23)cc1` reads -4%; that for `COc1cc(/C=C2\CCc3ccccc3C2=O)cc(OC)c1OC`, 16%. The result for `CC(C)/C(Cl)=N\OC(=O)Nc1cccc(Cl)c1` reads 0%; that for `CC1(C)[C@@H]2CC[C@]1(C)[C@H](OC(=O)CSC#N)C2`, 9%; that for `NNC(=O)CCc1ccc2ccc3ccccc3c2c1`, 6%. On to `COc1ccc(/C(C)=N/OC(=O)c2c(-c3ccccc3Cl)noc2C)cc1CN1CCOCC1`, for which the growth inhibition is -30%.

Consider `C=CC(C)(O)CCC1C(=C)C(O)CC2C(C)(C)CCCC12C` (stereo not given), for which the growth inhibition was 11%.

Regarding `S=C(Nc1ccc(Cl)c(Cl)c1)SCc1ccc2c(c1)OCO2`, the growth inhibition is 6%. For the compound `COc1cc(C2C3=C(COC3=O)Oc3cc4c(cc32)OCO4)ccc1O` (stereo not given), the growth inhibition was -4%. The result for `S=C(Nc1ccc(Cl)cc1)SC1CCCCC1` reads 0%. The result for `COC1=CC(=O)C2C(C1=O)C(c1ccc(Cl)cc1)[C@@H]2C` (stereo not given in full) reads 33%.

Take `c1ccc(-c2nc3cccnc3s2)cc1`: the growth inhibition is -2%. Take `COc1ccc(/C=C2\SC(=S)N(/C=C/c3nc4ccccc4[nH]c3=O)C2=O)cc1OC`: the growth inhibition is 5%. The result for `CCCN(CCC)CC(O)c1cc(-c2ccc(Cl)cc2)nc2c(C)c(Cl)ccc12` (stereo not given) reads -2%; that for `O=C(Nc1ccccc1)OCCc1ccc(Cl)c(Cl)c1`, -19%. For `CC(O)C(O)C(O)C(/C=N\Nc1ccccc1)=N/Nc1ccccc1` (stereo not given), the growth inhibition was 1%. The result for `C#CCCCc1ccccc1` reads -48%. The result for `CC(=O)Cc1ccc[cH-]1.[Fe+2].c1cc[cH-]c1` reads 0%; that for `Cc1cc(I)ccc1N`, 19%.

Take `FC(F)(F)c1cc(NC(=S)N2c3ccccc3-n3cccc3C2c2cccnc2)cc(C(F)(F)F)c1` (stereo not given): the growth inhibition is -8%.

In the case of `CC(C)(CN1CCCCC1)C(=O)CC(SCCS(=O)(=O)O)c1ccc(Br)cc1` (stereo not given), the growth inhibition was 2%.

In the case of `C[Si](C)(C)CNC(=O)OCc1ccccc1`, the growth inhibition is 1%. On to `CC(C(=O)N1C(=O)N(C(=O)[C@H](C)C(O)c2ccccc2)[C@H](c2ccccc2)[C@H]1c1ccccc1)[C@@H](O)c1ccccc1` (stereo not given in full), for which the growth inhibition is -2%.

With `Oc1cccc2c(Cl)ccnc12`, the growth inhibition is 36%. The result for `O=C1C=CC(=C(c2ccccc2)c2ccccc2)c2ccccc21` reads -11%; that for `S=C(S)NN1CCOCC1`, 84% (active).

The values above are taken from PubChem BioAssay (NCI).
